Consider 92 compounds from PubChem BioAssay AID1851 (National Center for Advancing Translational Sciences (NCATS), 2009).

The structures appear in SMILES notation. Where “and” joins values, the source holds several entries; their conditions need not be identical. Identical values can stand only once. Screen size: about 16,000 compounds; about 5,100 (32%) were called active. Roughly 25% stayed inconclusive and do not appear here. Some of the results follow. Unmarked numbers belong to inactive results. Calls come from the whole dose curve; as a rule, active = well fitted curve in the direction sought with a large enough effect; inconclusive = small, poorly fitted or top-dose-only effect, or effect the other way; inactive = no such curve, though single readings can be large or run the other way.

For orientation: AC50 means the concentration giving half of the maximal activity seen.
% is set by controls: 0 for no effect and ±100 for the full control effect.

In this experiment the target is Cytochrome P450 3A4 (Homo sapiens) (UniProt P08684). The experiment can be described thus: Cytochrome panel assay with activity outcomes. Conditions: recombinant CYP, pro-luciferin dealkylation, luminescence, p450-cyp3a4; series mostly up to 57.1 µM; activity, negative = inhibition: at the top concentration.
Sequence of Cytochrome P450 3A4 (Homo sapiens) (P08684 whole entry, looked up): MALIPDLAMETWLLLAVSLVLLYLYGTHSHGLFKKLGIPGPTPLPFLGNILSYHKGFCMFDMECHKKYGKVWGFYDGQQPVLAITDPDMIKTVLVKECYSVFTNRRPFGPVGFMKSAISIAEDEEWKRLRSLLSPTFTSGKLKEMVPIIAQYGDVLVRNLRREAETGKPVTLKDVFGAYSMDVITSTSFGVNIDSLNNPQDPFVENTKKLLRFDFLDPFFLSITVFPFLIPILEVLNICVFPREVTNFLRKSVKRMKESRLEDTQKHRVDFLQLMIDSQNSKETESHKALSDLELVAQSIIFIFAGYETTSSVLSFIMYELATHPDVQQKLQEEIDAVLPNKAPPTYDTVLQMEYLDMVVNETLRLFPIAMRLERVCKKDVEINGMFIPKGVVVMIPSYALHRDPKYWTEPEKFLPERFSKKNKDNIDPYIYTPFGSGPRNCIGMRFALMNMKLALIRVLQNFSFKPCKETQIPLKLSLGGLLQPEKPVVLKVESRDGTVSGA
Regarding `O=C(NNC(=O)c1cc(-c2ccc(Cl)c(Cl)c2)nc2ccccc12)Nc1ccccc1`, the activity, negative = inhibition is -6.22% [at 2.29 µM].

Consider `CON(c1nc(N(C)C)nc(N(C)C)n1)S(=O)(=O)c1ccccc1Cl`, for which the half-maximal activity concentration (AC50) is 12.6 µM (active).

Take `O=C(CCc1ccccc1)Nc1ncn[nH]1`: the “activity, negative = inhibition” value was 3.46%.

As to `Cc1cc(C)c(NC(=O)CSc2nnc(Cc3cccn3C)n2-c2ccc(F)cc2)c(C)c1`, the AC50 is 1.58 µM (active).

`Cc1ccc(CNC(=O)Cc2csc(Nc3nc(=S)[nH]c4ccccc34)n2)cc1`: the AC50 is 1 µM (active).

On to `CN(Cc1ccccc1)S(=O)(=O)c1ccc(OCC(=O)N2CCOCC2)cc1`, for which the “activity, negative = inhibition” value is -0.529%.

Consider `CCNc1ncc2nc(-c3cn(C)c4ccccc34)c(=O)n(Cc3cccc(OC)c3)c2n1`, for which the AC50 is 3.98 µM (active).

For `COc1c(NC(C)=O)c2ccccc2c2ccccc12`, the “activity, negative = inhibition” value is -28.7% [at 11.4 µM].

On to `Cn1c(=O)n(C)c2cc(S(=O)(=O)O)ccc21`, for which the AC50 entry was “inactive”.

As to `COCCn1nc2cc(C(=O)NCc3cc(C(F)(F)F)cc(C(F)(F)F)c3)ccc2c1OC`, the activity, negative = inhibition was 10.6% [at 2.29 µM].

As to `CC(C)(C)c1ccc(C(=O)NCCC(=O)NCc2ccco2)cc1`, the AC50 is 14.1 µM (active).

For `COc1ccc2c(c1)Cc1cc(N=[N+]([O-])c3ccc4c(c3)Cc3cc(OC)ccc3-4)ccc1-2`, the AC50 is 5.01 µM (active).

Consider `CC(=O)Nc1ccc(S(=O)(=O)NCC2CCC(C(=O)N3CCN(c4ccccn4)CC3)CC2)cc1` (configuration not stated), for which the AC50 was 12.6 µM (active).

In the case of `CC(C)(C)c1ccc(C(=O)NCc2ccc(Cl)cc2)cc1`, the “activity, negative = inhibition” value is -23.4%.

As for `CCc1c(C)c(C#N)c2nc3ccccc3n2c1N1CCN(c2cc(C)ccn2)CC1`, the “activity, negative = inhibition” value was -1.59%.

Regarding `COc1ccc2[nH]c(-c3ccccc3)c(CCNC(C)=O)c2c1`, the AC50 is 12.6 µM (active).

For `CSc1ncnc2c1ncn2[C@@H]1O[C@@H](CO)[C@H](O)O[C@@H]1O`, the activity, negative = inhibition was -26.2% [at 11.4 µM].

`C/C(=N\OC(=O)c1ccccc1F)c1nccs1`: the “activity, negative = inhibition” value was -4.04%.

On to `Cc1ccc(N=C/C(C(=O)C(F)(F)F)=C(\O)c2cccs2)cc1`, for which the AC50 was 12.6 µM (active).

In the case of `CO[C@@H]1COC(=O)C/C=C\[C@H](C)[C@@H](NS(=O)(=O)c2ccc(C)cc2)COC(=O)C/C=C\[C@@H]1C`, the AC50 was 3.98 µM (active) and 3.16 µM (active).

Take `C=CCNC(=O)c1ccccc1Cl`: the “activity, negative = inhibition” value was -16.2%.

As for `OCCNc1nc(NCCC2=CCCCC2)nc(N2CCOCC2)n1`, the “activity, negative = inhibition” value is -16.4%.

For the compound `O=C(O)COc1ccc(-c2nccc(-c3cccs3)n2)cc1`, the “activity, negative = inhibition” value was -28.8%.

With `COc1ccc(OC)c(NC(=O)CC(Cc2ccccc2OC)C(=O)O)c1` (configuration not stated), the “activity, negative = inhibition” value is -5.42%.

As to `CC(CP(=O)(O)O)NC(=O)Cc1ccccc1` (configuration not stated), the “activity, negative = inhibition” value was -3.58%.

With `CC[C@](N)(C(=O)O)C(C)C`, the activity, negative = inhibition was -7.26% [at 11.4 µM].

As for `Cn1cccc1C(=O)N1CCC[C@@]2(CCN(Cc3cc(C(F)(F)F)cc(C(F)(F)F)c3)C2)C1`, the AC50 was 15.8 µM (active).

For `c1ccc(Nc2nc(-c3cccnc3)nc3ccccc23)cc1`, the AC50 was 12.6 µM (active).

Take `O=C(O)c1ccc(/C=N\N=C2c3ccccc3-c3ccccc32)cc1`: the activity, negative = inhibition was -15.1% [at 11.4 µM].

On to `O=C(COC(=O)COc1ccccc1)Nc1ccc(OC(F)(F)F)cc1`, for which the “activity, negative = inhibition” value is -1.1%.

As to `Nc1nc(CSc2nnnn2-c2ccc(Cl)cc2)nc(N2CCOCC2)n1`, the AC50 was 3.98 µM (active).

Turning to `CCOC(=O)c1cnn(CCOC(=O)C(C)(C)C)c1NC(=O)C(C)(C)C`, the AC50 is 12.6 µM (active).

For `CCCCc1ccc(NC(=S)NCc2cccs2)cc1`, the activity, negative = inhibition was -10% [at 2.29 µM].

For the compound `CCOc1ccc(/C=N/Nc2nc(N3CCCC3)nc(N3CCCC3)n2)cc1OC`, the half-maximal activity concentration (AC50) is 12.6 µM (active).

Take `COc1ccccc1-c1cc(C(=O)Nc2cc(C)n(Cc3ccc(Cl)cc3)n2)no1`: the AC50 was 15.8 µM (active).

In the case of `Cc1cc(C)c(C#N)c(Oc2ccc(F)cc2)n1`, the concentration at half-maximal activity (AC50) was 8.91 µM (active).

For the compound `CCC(C)(C(=O)NC1CCCC1)N(Cc1ccco1)C(=O)c1ccccn1` (configuration not stated), the concentration at half-maximal activity (AC50) is 8.91 µM (active).

Turning to `NC(=O)[C@@H]1CCCN1Cc1ccc2c(c1)OCO2`, the activity, negative = inhibition is -37.8% [at 11.4 µM].

As for `C=C1C(=O)C=C2CN(C(=O)c3ccccc3)[C@@](Cc3ccc(F)cc3)(C(=O)OC)[C@@H]12`, the AC50 was 7.94 µM (active).

`O=C(O)CCSC1=NCCN1`: the activity, negative = inhibition was -3.67% [at 11.4 µM].

For `O=P(Cc1cc[n+]([O-])cc1)(c1ccccc1)c1ccccc1`, the AC50 is 14.1 µM (active).

Take `CN(C)C(=O)c1ccc(-c2nc(NCc3ccccc3)c3ccccc3n2)cc1`: the AC50 was 15.8 µM (active).

With `COc1ccc(OC)c(C(=O)CN2C(=O)NC(C)(c3ccccc3)C2=O)c1` (configuration not stated), the AC50 is 10 µM (active).

Take `CCOC(=O)N/N=C1/C[C@@H](O)[C@@H](O)[C@@H]2[C@@H]3C(=O)N([C@@H](C)c4ccccc4)C(=O)[C@H]3CC[C@@H]12`: the activity, negative = inhibition is -20.9% [at 11.4 µM].

As for `Cc1c(C(=O)Nc2nccs2)sc2nc(-c3cccs3)cc(C(F)(F)F)c12`, the AC50 was 14.1 µM (active).

With `CN(C)/N=N\c1nc[nH]c1C(N)=O`, the activity, negative = inhibition was -4.61% [at 25.6 µM].

`CCCOc1ccc(-c2nc(N)n[nH]2)cc1`: the activity, negative = inhibition is 8.08% [at 11.4 µM].

As to `CCS(=O)(=O)c1ccc(C(=O)Nc2ccccc2)c(Cl)c1Cl`, the AC50 was 5.01 µM (active).

As to `CO[C@]1(NC(=O)[C@H](C(=O)O)c2ccc(O)cc2)C(=O)N2C(C(=O)O)=C(CSc3nnnn3C)CO[C@H]21`, the activity, negative = inhibition was 5.89% [at 25.6 µM].

For `C=CCSc1nnc2c(n1)OC(c1c(C)[nH]n(-c3ccccc3)c1=O)Nc1ccccc1-2` (configuration not stated), the concentration at half-maximal activity (AC50) is 14.1 µM (active).

For the compound `CCn1c(-c2ccccc2Cl)nn(CC(=O)Nc2cc(Cl)ccc2Cl)c1=S`, the AC50 was 5.01 µM (active).

Consider `CN(C)[C@H]1C(=O)C(C(=O)NCN2CCCC2)=C(O)[C@]2(O)C(=O)C3=C(O)c4c(O)cccc4[C@@](C)(O)[C@H]3C[C@@H]12`, for which the activity, negative = inhibition is -25.5% [at 25.6 µM].

For the compound `Cc1c(C#N)c(=O)oc2ccc3ccccc3c12`, the concentration at half-maximal activity (AC50) was 3.55 µM (active).

`Cc1ccc(OCC(=O)NNC(=O)c2cc3ccccc3o2)cc1C`: the “activity, negative = inhibition” value was -22.6%.

Turning to `NC(=O)CSc1nc2sc(-c3ccccc3)cc2c(=O)n1N`, the “activity, negative = inhibition” value was -22% [at 2.29 µM].

As to `CCC1(O)c2ccccc2-c2ncccc21` (configuration not stated), the “activity, negative = inhibition” value is -21%.

`C=CCn1c(SCc2ccccc2)nc2scc(-c3ccc(C)o3)c2c1=O`: the “activity, negative = inhibition” value was -11.1%.

`CN1CCN(c2ncc3nc(-c4cn(C)c5ccccc45)c(=O)n(CCc4ccccc4)c3n2)CC1`: the concentration at half-maximal activity (AC50) was 15.8 µM (active).

Consider `c1cncc(-c2nc(NCCN3CCOCC3)c3ccccc3n2)c1`, for which the concentration at half-maximal activity (AC50) is 7.94 µM (active).

Consider `COc1cc(C)cc(OC)c1/C=C\C(=O)O`, for which the activity, negative = inhibition is -4.32% [at 11.4 µM].

For `CC[C@@H](Nc1ncnc2nc[nH]c12)C(=O)O`, the activity, negative = inhibition was -5.2% [at 11.4 µM].

Consider `CC(=O)N1CCC2(CC1)CCN(c1ccc(-c3ccccc3)cc1)CC2`, for which the “activity, negative = inhibition” value was -3.64%.

Regarding `CCCn1nc2cc(C(=O)NCc3ccc(C)cc3)ccc2c1OC`, the AC50 is 14.1 µM (active).

Consider `c1nc(NC2CCNCC2)c2cc(-c3ccc4c(c3)OCO4)ccc2n1`, for which the AC50 was 25.1 µM (active).

Regarding `COc1ccc(-c2ccc(=O)n(CC(=O)Nc3nnc(C(C)C)s3)n2)cc1OC`, the “activity, negative = inhibition” value is -18%.

On to `CCOc1ccc(NC(=O)N(C2CCCCC2)C(C)c2ccncc2)cc1` (configuration not stated), for which the AC50 is 15.8 µM (active).

With `Cn1c(=O)n(-c2ccc(Cl)cc2)c(=O)c2c3c(sc21)COC(C)(C)C3`, the “activity, negative = inhibition” value was 3.78%.

For the compound `CCOc1nc(N2CCCCC2)nc(-n2cc(-c3ccccc3)nn2)n1`, the AC50 was 15.8 µM (active).

As to `O=C(O)CN(CCN(CC(=O)O)CC(=O)O)CC(=O)O.[Mn]`, the “activity, negative = inhibition” value was 1.35% [at 11.4 µM].

Regarding `O=C(/C=C/c1ccc(Cl)cc1)Nc1ccc(N2CCCCC2)cc1`, the “activity, negative = inhibition” value was -0.808%.

As for `CC(C)NCCCOc1ccc(Cl)cc1Br`, the “activity, negative = inhibition” value is 6.16% [at 2.29 µM].

Regarding `Cc1ccc(-n2c(C)cc(C(=O)CSc3n[nH]c(N)n3)c2C)cc1`, the AC50 is 10 µM (active).

As for `O=C(NNC(=S)Nc1ccccc1)c1ccco1`, the “activity, negative = inhibition” value is 28.6%.

Turning to `O=C(c1cnccn1)N1CCC2(CC1)CN(c1ccccc1)C2`, the “activity, negative = inhibition” value is 21%.

In the case of `Cc1cccc(NC(=O)CSc2nc3ccccc3c3nc(CCc4c(C)n[nH]c4C)nn23)c1`, the AC50 is 3.55 µM (active).

As to `CO/N=C\[C@@H](OC)[C@H](C)/C=C\CC(=O)OC`, the activity, negative = inhibition was -11.6% [at 11.4 µM].

For the compound `O=C(O)c1nn(-c2ccccc2)nc1-c1nn(-c2ccccc2)nc1C(=O)O`, the “activity, negative = inhibition” value was 11.6%.

With `CCNc1ncc2nc(C)c(=O)n(C[C@H]3CCCO3)c2n1`, the “activity, negative = inhibition” value was -10.9%.

For `c1ccc(CNc2nc(-c3ccc4c(c3)OCO4)nc3ccccc23)cc1`, the concentration at half-maximal activity (AC50) was 1 µM (active).

Turning to `O=S(=O)(c1ccccc1)N1CCC2(CCN(Cc3nccs3)CC2)CC1`, the “activity, negative = inhibition” value was -9.07%.

As to `COc1ccccc1NC(=O)CN1CCN(CC(=O)Nc2ccc(OCc3ccccc3)cc2)CC1`, the “activity, negative = inhibition” value was -17.7%.

As for `CN(C)CCCN1c2ccc(O)cc2Sc2ccc(Cl)cc21`, the activity, negative = inhibition was -18.1% [at 11.4 µM].

With `COCCn1c(=O)c(-c2cn(C)c3ccccc23)nc2cnc(Oc3cccc(Cl)c3)nc21`, the “activity, negative = inhibition” value is -28.2%.

Regarding `COC(=O)c1ccc(-n2cncn2)c(F)c1`, the half-maximal activity concentration (AC50) is 7.94 µM (active).

With `O=C(CCCC(=O)OCC(=O)c1ccc(Cl)cc1Cl)Nc1cc(C(F)(F)F)ccc1Cl`, the half-maximal activity concentration (AC50) was 22.4 µM (active).

Consider `CCOC(=O)N1CCC(NC(=O)CS(=O)(=O)Cc2nc(-c3cccc(OC)c3)oc2C)CC1`, for which the AC50 is 7.08 µM (active).

With `CC(Oc1ccccc1)c1ccnn1S(=O)(=O)c1ccccc1` (configuration not stated), the activity, negative = inhibition is -13.1% [at 11.4 µM].

With `O=C(CSc1nc2ccccc2s1)N1c2ccccc2Sc2ccc(C(F)(F)F)cc21`, the AC50 was 6.31 µM (active).

`O=C(Nc1cccc2ccccc12)/C(=C/c1ccc([N+](=O)[O-])cc1)NC(=O)c1ccccc1`: the AC50 was 1.12 µM (active).

As for `CSc1nsc(/C=C/Nc2ccc(Cl)cc2)c1C#N`, the AC50 was 8.91 µM (active).

Take `Cc1ccc(CONC(=O)/N=C/N(C)C)cc1`: the “activity, negative = inhibition” value is -12.6%.

As for `CCN(CC)C(=O)c1ccc(O)c(OC)c1`, the activity, negative = inhibition was -14.6% [at 25.6 µM].
